The structures appear in SMILES notation. Compounds without any hit were thinned out: in the full panel of roughly 83,000, 20% have a hit.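 Negative percent growth values reflect cell death: -40 means 40% of the cells present at the start died, and -100 means all died.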 Unmarked numbers belong to inactive results. Calls of active or inactive are those of the source. How the source made its calls: active means growth percent below 10; inactive means the rest.

Common to all, as to assay: NCI-60 one-dose screen, 48 h (100 = growth as untreated, 0 = no growth, -100 = all killed)
For test [1], the system named is DU-145 prostate. Particulars: 10 µM unless noted.
Test [2] has as its system K-562 leukemia. The note with it: 10 µM unless noted.
Test [3] deals with MALME-3M melanoma. Particulars: 10 µM unless noted.
For test [4], the system named is MDA-MB-231 breast. Particulars: 10 µM unless noted.
Test [5] has as its system RXF 393 renal. The note with it: 10 µM unless noted.
Test [6] concerns SF-268 CNS. The note with it: 10 µM unless noted.
In test [7] the test system is SF-295 CNS. The note with it: 10 µM unless noted.
In test [8] the test system is SF-539 CNS. Particulars: 10 µM unless noted.
The test system of test [9] is UACC-257 melanoma. Particulars: 10 µM.
The test system of test [10] is M14 melanoma. The note with it: 10 µM unless noted.

Take `COc1cc2c3c(c(=O)oc2cc1OS(=O)(=O)c1ccc(C(F)(F)F)cc1)CCCCC3`: the growth in test [1] is 82.4%; in [2], 97.3%; in test [3], 72.1%; in test [4], 68.6%; in test [5], 30.1%; in test [6], 93.4%. Also, the growth in test [7] was 81.9%; in test [8], 64.9%; in [9], 95.6%; in [10], 83.7%.

With `N#Cc1ccc(NC(=O)c2ccc3cccnc3c2O)cc1`, the growth in test [1] is 29.4%; in [2], 30.7%; in test [3], 42.1%; in test [4], 44.4%; in [5], 49.4%; in test [6], 21.6%. Further, the growth was 38.5% in test [7], 17.1% in test [8], 13.5% in test [9] and 6.01% (active) in test [10].

Take `CCNC(=O)C1CCCN1C(=O)C(CCCN=C(N)N)NC(=O)C(CC(C)C)NC(=O)C(CC(C)C)NC(=O)C(Cc1ccc(O)cc1)NC(=O)C(CO)NC(=O)C(Cc1c[nH]c2ccccc12)NC(=O)C(Cc1cnc[nH]1)NC(=O)C1CCC(=O)N1` (stereo not given): the growth in test [1] is 135%; in test [2], 73.5%; in test [3] it was 122%; in [4] it was 112%; in test [5], 28.4%; in test [6] it was 100%. The growth is 122% in test [7], 96.1% in [8], 83.8% in test [9] and 102% in [10].

Turning to `COc1ccc(NC(=O)CSc2nc3ccccc3c(=O)n2-c2ccccc2C(F)(F)F)c(OC)c1OC`, the growth in [1] was 105%; in test [2], 94.5%; in test [3] it was 106%; in test [4], 89%; in test [5], 108%; in test [6], 100%. In addition, the growth is 94.2% in test [7], 94.7% in test [8], 100% in [9] and 97.5% in test [10].

On to `COc1cc(/C=C/C(=O)c2ccc(NC(=O)CN3CCN(c4cc5c(cc4F)c(=O)c(C(=O)O)cn5C4CC4)CC3)cc2)cc(OC)c1OC`, for which the growth was 2.17% (active) in test [1]; 1.66% (active) in [2]; 31.4% in test [3]; 27.6% in test [4]; -87.6% (active) in test [5]; -1.11% (active) in test [6]. In addition, the growth in test [7] was -27.2% (active); in [8], -15.7% (active); in [9], 30.8%; in test [10] it was -14.1% (active).

Regarding `Cc1ccc(Oc2nc3ccccc3cc2-c2nnc(Cn3c(COc4ccccc4)nc4ccccc43)o2)cc1`, the growth in test [1] was 63.5%; in test [2], -3.18% (active); in test [3], 72.5%; in test [4], 47.7%; in test [5] it was 60.3%; in [6], 20.6%. Also, the growth in test [7] was 92%; in [8], 63.3%; in test [9], 94.6%; in test [10], 45.5%.

In the case of `COc1cccc(-c2nc3sccn3c2-c2ccnc(NCCCNS(=O)(=O)c3ccccc3)n2)c1`, the growth was 52.1% in test [1]; 25.5% in [2]; 36.4% in [3]; 59.5% in test [4]; 67.1% in [5]; 62.7% in test [6]. Also, the growth in test [7] was 55%; in test [8], 70.4%; in test [9] it was 65.7%; in [10], 25.2%.

Take `O=C1N=C(c2c(-c3[nH]c(=O)c4ccc(Br)cc4c3O)c(O)c3ccccc3c2O)C(=O)c2cc(Br)ccc21`: the growth is -38.2% (active) in test [1]; 14.3% in test [2]; -74.3% (active) in [3]; -8.73% (active) in test [4]; -76.1% (active) in test [5]; -41.4% (active) in [6]. The growth in test [7] is 17.2%; in [8], -57.7% (active); in [9], -51.6% (active); in test [10], -31.9% (active).

`Cc1nn(-c2ccc(Cl)cc2)c(=O)n1CCOc1ccccc1Cl`: the growth in [1] was 110%; in test [2] it was 96.8%; in test [3], 103%; in test [4] it was 89.6%; in test [5], 115%; in test [6], 106%. Moreover, the growth in test [7] is 72.3%; in test [8], 108%; in test [9], 105%; in test [10], 98.8%.

Regarding `CN(C)c1ncc(-c2ccc(C(F)(F)F)cc2)c(NC2CCCCCC2)n1`, the growth in test [1] is 84.9%; in test [2], 28.2%; in test [3] it was 5.4% (active); in [4], 83.4%; in test [5], 78.8%; in test [6] it was 80.8%. The growth in test [7] was 32.7%; in test [8], 97.3%; in [9], 38.1%; in test [10], 44.5%.

For the compound `CN(C)c1ccc(/C=C\N=Nc2ccc(Br)cc2)cc1`, the growth was 45.8% in test [1]; 16.7% in test [2]; 86.5% in [3]; 49.6% in test [4]; 108% in [5]; 52.7% in test [6]. The growth in test [7] was 29.1%; in test [8] it was 5.55% (active); in test [9], 87.5%; in test [10] it was 41.4%.

`COc1ccc(-c2cn[nH]c2-c2cc(OC)c3c(c2)OCO3)cc1`: the growth is 12.4% in test [1]; 10.1% in test [2]; 30.9% in test [3]; 11% in [4]; -31.3% (active) in [5]; 37.6% in test [6]. The growth in test [7] was -10.4% (active); in test [8] it was -28.7% (active); in [9], 66.9%; in test [10], 16%.

As for `COc1cc(NC(=O)CCl)ccc(=O)c1`, the growth in [1] is 83.5%; in [2] it was 75.2%; in [3], 87.7%; in test [4], 58.6%; in test [5], 84.7%; in [6] it was 77.6%. For the same compound, the growth was 80.9% in test [7], 83.5% in [8], 66% in [9] and 78.6% in [10].
